PubChem BioAssay AID2058 (Sanford-Burnham Center for Chemical Genomics, 2009)
Among all 290,000 compounds or so, about 150 (0.052%) were called active. The sample holds actives, similar compounds and a random draw of the others, so the mix is not that of the screen.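 The calls were made as follows: active = inhibition of at least 50% with at least 30 cells and total cytoplasm GFP at most 10,000,000; inconclusive = under 30 cells or total GFP of 10,000,000 plus; inactive = the rest.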 Entries with a potency or affinity are not part of this list.

biological target: G-protein coupled receptor 35 (Homo sapiens) (UniProt Q9HC97); assay: GPR35 antagonists blocking zaprinast-driven arrestin recruitment, primary screen, imaging, U2OS, beta-arrestin-GFP, zaprinast agonist (AID 2058); conditions: U2OS GPR35 beta-arrestin-GFP translocation imaging, zaprinast antagonism; at 10 µM; stronger effect = higher value
Sequence (Q9HC97 whole entry, looked up): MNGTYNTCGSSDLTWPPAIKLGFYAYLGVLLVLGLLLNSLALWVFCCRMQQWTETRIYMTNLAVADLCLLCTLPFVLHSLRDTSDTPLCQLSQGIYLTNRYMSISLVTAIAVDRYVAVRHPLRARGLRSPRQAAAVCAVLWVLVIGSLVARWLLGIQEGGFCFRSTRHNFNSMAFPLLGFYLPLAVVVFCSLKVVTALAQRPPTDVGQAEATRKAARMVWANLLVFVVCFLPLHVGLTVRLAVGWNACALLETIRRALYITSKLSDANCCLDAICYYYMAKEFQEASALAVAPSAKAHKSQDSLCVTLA

Structure (SMILES)	inhibition
CCOC(=O)CC1C(=O)NCCN1c1nc2c(C)cccn2c(=O)c1/C=C1\SC(=S)N(C(C)CC)C1=O (configuration not stated)	55.7% (active)
CC(C)(C)OC(=O)N1CCN(c2ccc(CNC(=O)c3ccc(Cl)cc3)cc2)CC1	4% (inactive)
Cc1c(C(=O)Nc2cccc(N(C)S(C)(=O)=O)c2)cccc1[N+](=O)[O-]	-4.4% (inactive)
C=CCCCCCCCCc1nc(=S)[nH][nH]1	-18.8% (inactive)
O=C(NC1CCCCCC1)C1CCCN(S(=O)(=O)c2cccs2)C1 (configuration not stated)	-5.5% (inactive)
CC(NC(=O)Cn1nc(C(=O)O)c2ccccc2c1=O)C12CC3CC(CC(C3)C1)C2 (configuration not stated)	8% (inactive)
CCOC(=O)CC1C(=O)NCCN1c1nc2ccc(C)cn2c(=O)c1/C=C1\SC(=S)N(CC(C)C)C1=O (configuration not stated)	21.7% (inactive)
CCC(C)[C@H](NC(=O)N1CCn2c1nc1ccccc12)C(=O)NCC1CCCO1 (some centres not stated)	-10.9% (inactive)
COC(=O)c1ccc(Cn2nc(C)c(Br)c2C)cc1	4% (inactive)
Clc1ccc(Cn2ncc3c(N4CCCC4)ncnc32)cc1	-11.9% (inactive)
CSc1ccc(-c2sc(Nc3ccccc3)n[n+]2-c2ccc(F)cc2)cc1	-7.7% (inactive)
CCC(NC(=O)NC1CCCCC1)c1ccccc1 (configuration not stated)	103% (active)
CCOc1ccc(/C=C2\SC(=S)NC2=O)cc1OC	-8% (inactive)
O=c1[nH]cnc2sc3c(c12)CN(Cc1ccccc1)CC3	-2.4% (inactive)
O=C(Nc1ccc(C2=NCCN2)cc1)c1ccc(C(=O)Nc2ccc(C3=NCCN3)cc2)c(Cl)c1	101% (active)
CCCc1ccc(/C=C2\C(=O)c3ccccc3C(O)=C2C(=O)OCC)cc1	21.2% (inactive)

Structure (SMILES)	inhibition
O=C(COC(=O)Cc1ccsc1)Nc1ccc(Cl)c(S(=O)(=O)N2CCOCC2)c1	23.9% (inactive)
Cn1cc(/C=C/c2cc[n+](C)cc2)c2cc(Cl)ccc21	54.7% (active)
COC(=O)c1cnn(-c2ccccc2)c1/C=N/NC(=S)Nc1ccc(Cl)cc1	-10.9% (inactive)
CN(C)/C=C1\SC(=S)N(c2ccc(Br)cc2)C1=O	21.4% (inactive)
COC(=O)c1cnn(-c2ccc(F)cc2F)c1/C=N/NC(N)=S	17.4% (inactive)
COC(=O)c1cc(NC2c3ccccc3C(=O)N2c2cccnc2)cc(C(=O)OC)c1 (configuration not stated)	-4% (inactive)
CS(=O)(=O)N1N=C(c2ccc(Br)cc2)CC1c1ccc2c(c1)OCO2 (configuration not stated)	20.6% (inactive)
CCCCc1ccc(/C=C2\C(=O)c3ccccc3C(O)=C2C(=O)OCC)cc1	59% (active)
CC(=O)c1cccc(OCc2cc(C(=O)N3C[C@@H](C)O[C@@H](C)C3)no2)c1	4.5% (inactive)
CCc1nnc(NC(=O)c2cc(S(=O)(=O)N3CCOCC3)ccc2N2CCCCC2)s1	4.8% (inactive)
O=C(CN1C(=O)S/C(=C\C=C\c2ccccc2)C1=O)Nc1ccc(C(=O)O)cc1	-0.2% (inactive)
CCC1C2CN(C(C)=O)CC=C2C(C#N)=C(N)C1(C#N)C#N (configuration not stated)	-14.1% (inactive)
C=CCN1C=CC(=CC=C(C#N)C#N)C=C1	29.6% (inactive)
O=C1C2C3C=CC(C3)C2C(=O)N1CCCCCCN1C(=O)C2C3C=CC(C3)C2C1=O (configuration not stated)	-2% (inactive)
Cc1cc(-c2nnc(SCC(=O)Nc3ccccc3Cl)n2C)no1	18.2% (inactive)
CCCC1C2CN(C(C)C)CC=C2C(C#N)=C(N)C1(C#N)C#N (configuration not stated)	112% (active)
